Chronic BCR inh = inhibitors of chronic active B-cell receptor signaling; ABC-DLBCL IkBa-CBG/CBR reporter, luminescence ratio, 4 h; Potency, µM (highest dose often 46.1 µM), without a hit: top-dose activity change, negative = inhibition, usual class: inhibitors; 0.05% of 340,000 active; active means well fitted inhibition curve with a large enough effect in the signal ratio, with a control signal flat, not every such curve was filed as active; inconclusive means small, poorly fitted or top-dose-only effect, or effect the other way, or a change in a side signal; the % refers to the signal ratio;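 further: plate controls were basal doxycycline-induced cells for no effect and cells given 10 µM MG132 for full effect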
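Cell line TMD8 (human ABC DLBCL), stably expressing tet-inducible CBG68-IkBa fusion and CBR; IMDM/0.5% FBS; cpd up to 46 uM; dox induction, 4 h, 37C/5% CO2; dual luminescence; green/red ratio; MG132 control.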
TDP-43 yeast inh = rescues yeast growth from TDP-43 toxicity; TDP-43 expressing yeast growth rescue, BacTiter-Glo, 24 h; Potency, µM (series often up to 46.1 µM), without a hit: at the top dose growth rescue (activation), hits mostly activators; AID 652104; 1.8% of 410,000 active; further: % of control where 0% means no effect; nearly all actives have a fitted effect of over 50% in size
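Cell-based yeast growth screen: TDP-43 expression induced in galactose, inoculum OD600=0.02 after raffinose pregrowth to mid-log. Read-out BacTiter-Glo luminescence at 24 hr, 30 deg C; inhibition of toxicity seen as signal increase.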
aSyn yeast inh = alpha-synuclein toxicity inhibition in yeast | Potency, µM (highest dose often 46.1 µM), without a hit: at the top dose growth rescue (activation), usual class: activators | 0.14% of 370,000 active | Yeast expressing alpha-synuclein, growth rescue, BacTiter-Glo, 24 h; further: % of control where 0% means no effect; nearly all actives have a fitted effect of over 65% in size
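Screening used galactose-induced yeast with toxic alpha-synuclein levels, exposed to compound for 24 hr at 30 deg C. Cell growth, read with BacTiter-Glo luminescence, gave the measured signal.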
FUS yeast rescue = rescues growth of FUS-expressing yeast | S. cerevisiae FUS-expressing, growth rescue, OD600, 24 h | Potency, µM (series often up to 76.6 µM), most hits filed as activators | 0.24% of 390,000 active | AID 1347120;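 further: plate controls were DMSO vehicle for no effect and reference control for full effect; nearly all actives have a fitted effect of over 55% in size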
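Toxicity suppression screen in FUS-yeast. Cells induced with 2% galactose, starting OD 0.005, treated 24hr at 30C with compounds at multiple final concentrations; growth by OD600.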
Abeta rescue = A-beta toxicity reversal in yeast | yeast expressing A-beta42, growth rescue, OD600, 48 h; response scale: 0% DMSO, 100% iron-clioquinol control | Potency, µM (top dose mostly 46.1 µM), hits mostly activators | 0.063% of 410,000 active; further: nearly all actives have a fitted effect of over 55% in size
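Growth rescue measured by 600 nm absorbance after 48 h yeast culture at 30 C with compound. Values normalized between DMSO and an equimolar ferric chloride plus clioquinol control.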
uPA generation = inhibitors of cell surface uPA generation; cell surface uPA generation assay, qHTS; Potency, µM (highest dose often 38.3 µM), inactives show top-dose activity change, negative = inhibition, actives largely listed as inhibitors; 0.31% of 330,000 active; AID 540303; active means well fitted inhibition curve with a large enough effect; inconclusive means small, poorly fitted or top-dose-only effect; inactive means no such curve, though single readings can be large or run the other way; tested in mouse RAW 264.7 cells; further: on the % scale 0 is the no-effect control and ±100 the full control effect; nearly all actives have a fitted effect of over 55% in size
An asterisk follows results filed as active. Compounds with a hit are over-represented: about 2.3% of the library has one in this group of screens. Unless noted, the call rests on the fitted dose curve; in most records, active means well fitted curve in the direction sought with a large enough effect; inconclusive means small, poorly fitted or top-dose-only effect, or another doubt; inactive means no such curve, though single readings can be large; an effect the other way counts as inactive or inconclusive. Potency means the concentration at half of the fitted maximal effect.

How did O=C(Cc1ccccc1)c1c[nH]c(C(=O)C(Cl)(Cl)Cl)c1 do in these assays?
Chronic BCR inh: 0%; TDP-43 yeast inh: 13µM*; aSyn yeast inh: 3%; FUS yeast rescue: inactive; Abeta rescue: inactive; uPA generation: 2%

How did CCCn1c(NC(=O)CCNC(=O)c2ccccc2Cl)nc2ccccc21 do in these assays?
Chronic BCR inh: -8%; TDP-43 yeast inh: 23%; aSyn yeast inh: -1%; FUS yeast rescue: inactive; Abeta rescue: inactive; uPA generation: 5%

What do the screens show for `CCNc1nc(NCC)nc(OCCNS(=O)(=O)c2ccccc2)n1`?
Chronic BCR inh: -1%; TDP-43 yeast inh: -3%; aSyn yeast inh: -1%; FUS yeast rescue: inactive; Abeta rescue: inactive; uPA generation: 0%

Results for O=C(O)Cc1ccc(NC(=S)Nc2cccc(Cl)c2Cl)cc1 ?
Chronic BCR inh: 0%; TDP-43 yeast inh: -9%; aSyn yeast inh: 12%; FUS yeast rescue: inconclusive; Abeta rescue: inactive; uPA generation: 1%

How did Cc1[nH]n(C(N)=S)c(=O)c1N=Nc1ccc(S(=O)(=O)N2CCCCCC2)cc1 do in these assays?
Chronic BCR inh: inconclusive; TDP-43 yeast inh: 4µM*; aSyn yeast inh: 2%; FUS yeast rescue: inactive; Abeta rescue: inactive; uPA generation: -3%

How did CC(=O)c1ccccc1NC(=O)COC(=O)C1CCCN1S(=O)(=O)c1ccccc1F (stereo unspecified) do in these assays?
Chronic BCR inh: 0%; TDP-43 yeast inh: 17%; aSyn yeast inh: 14µM*; FUS yeast rescue: inactive; Abeta rescue: inactive; uPA generation: -13%

How did COc1ccc(CCNc2cc(C)nc3c(-c4ccc(Cl)cc4)cnn23)cc1OC do in these assays?
Chronic BCR inh: -1%; TDP-43 yeast inh: 18µM*; aSyn yeast inh: 12%; FUS yeast rescue: inconclusive; Abeta rescue: inactive; uPA generation: 3%

Results for CCc1cccc(C)c1NC(=O)COC(=O)C1CC(=O)N(CCc2ccc(OC)c(OC)c2)C1 (stereo unspecified) ?
Chronic BCR inh: 0%; TDP-43 yeast inh: 5%; aSyn yeast inh: -1%; FUS yeast rescue: inactive; Abeta rescue: inactive; uPA generation: -1%

What do the screens show for `O=C(c1c[nH]c(C(=O)C(Cl)(Cl)Cl)c1)c1ccc(F)cc1F`?
Chronic BCR inh: inconclusive; TDP-43 yeast inh: 6%; aSyn yeast inh: 1%; FUS yeast rescue: inactive; Abeta rescue: inactive; uPA generation: -10%

How did N/C(=N\OC(=O)c1ccc(Cl)cc1Cl)c1ccccn1 do in these assays?
Chronic BCR inh: inconclusive; TDP-43 yeast inh: inconclusive; aSyn yeast inh: -19%; FUS yeast rescue: inactive; Abeta rescue: inactive; uPA generation: 2.8µM*

What do the screens show for `O=C(COC(=O)/C=C/c1ccccc1)NC1CC1`?
Chronic BCR inh: 0%; TDP-43 yeast inh: 18%; aSyn yeast inh: -10%; FUS yeast rescue: inactive; Abeta rescue: inactive; uPA generation: -19%

Results for CN1CCN(S(=O)(=O)c2ccc(NC(=O)c3cccs3)cc2)CC1 ?
TDP-43 yeast inh: 3%; aSyn yeast inh: 2%; FUS yeast rescue: inactive; Abeta rescue: inactive; uPA generation: 4%

What do the screens show for `O=C(Oc1cc(Cl)ccc1Cl)c1ccc(N2CCOCC2)c([N+](=O)[O-])c1`?
Chronic BCR inh: 3%; TDP-43 yeast inh: inconclusive; aSyn yeast inh: 2%; FUS yeast rescue: inactive; Abeta rescue: 5.6µM*; uPA generation: 0%
